Screening results from PubChem.
PNC inhibitor: High Content Assay for Compounds that inhibit the Assembly of the Perinucleolar Compartment. PC3M PTB-GFP, PNC prevalence imaging, 16 h; active compounds read low. activity change (PNC), negative = inhibition, % at 10 µM. 140,000 compounds, 3.1% hits. AID 2417, 2010;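 active = readout at or below -70, meaning at least 70% loss of cells showing the perinucleolar compartment, a nuclear body marking cancer cells; inconclusive = readout between -30 and a set limit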
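Read-out is percentage of cells bearing a perinucleolar compartment, from automated 20x imaging of fixed, Hoechst-stained PC3M PTB-GFP cells. Cells were seeded 4 h, then exposed 16 h to compound (23 nl of library stock) in duplicate plates.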
TRb-SRC2 inh: qHTS for Inhibitors of the Interaction of Thyroid Hormone Receptor and Steroid Receptor Coregulator 2; AID 1469, 2008; Potency, µM (highest dose often 106 µM), most hits filed as inhibitors; Thyroid hormone receptor beta (Homo sapiens), P10828; 280,000 compounds, 0.065% hits; TRbeta-SRC2 peptide binding, fluorescence polarization; receptor liganded with 1 µM T3; note: nearly all actives have a fitted effect of over 50% in size
Target sequence (P10828 whole entry, looked up): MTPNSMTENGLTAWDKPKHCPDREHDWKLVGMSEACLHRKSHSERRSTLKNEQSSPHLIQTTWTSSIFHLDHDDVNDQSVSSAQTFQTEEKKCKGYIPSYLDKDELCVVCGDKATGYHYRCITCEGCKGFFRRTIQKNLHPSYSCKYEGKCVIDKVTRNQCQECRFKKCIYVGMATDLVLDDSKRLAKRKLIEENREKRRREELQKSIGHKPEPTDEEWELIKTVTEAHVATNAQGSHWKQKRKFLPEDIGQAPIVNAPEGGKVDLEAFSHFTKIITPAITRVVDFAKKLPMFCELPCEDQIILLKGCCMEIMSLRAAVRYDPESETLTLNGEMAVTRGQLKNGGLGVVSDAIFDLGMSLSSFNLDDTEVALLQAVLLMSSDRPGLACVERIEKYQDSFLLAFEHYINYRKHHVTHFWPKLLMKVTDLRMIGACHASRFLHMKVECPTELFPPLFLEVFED
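Each compound concentration gave % activity, normalized to unbound and bound Texas Red SRC2 controls, from polarization read after 5 hr ambient incubation with T3-loaded human TRb LBD.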
TexasRed fluor: Total Fluorescence Counterscreen for Inhibitors of the Interaction of Thyroid Hormone Receptor and Steroid Receptor Coregulator 2. TRb/SRC2 Texas Red total fluorescence interference. 280,000 compounds, 0.29% hits. Potency, µM (doses to about 106 µM); active = well fitted curve in either direction with a large enough effect; inconclusive = small, poorly fitted or top-dose-only effect
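Flags fluorescent or light-absorbing compounds by total fluorescence, S + 2P, at 555 nm excitation and 632 nm emission. Mixture: 20 nM Texas Red SRC2 peptide, 0.6 uM human TRb LBD, 1 uM T3, 5% DMSO; compound exposure 5 h at ambient temperature.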
Tau fibril ThT: qHTS for Inhibitors of Tau Fibril Formation, Thioflavin T Binding; recombinant tau K18 P301L, heparin-induced fibrillization, ThT fluorescence; Potency, µM (highest dose often 57.4 µM), most hits filed as inhibitors; 270,000 compounds, 2.1% hits; note: nearly all actives have a fitted effect of over 55% in size
Target sequence (P10636 561-689 P618L limits assumed): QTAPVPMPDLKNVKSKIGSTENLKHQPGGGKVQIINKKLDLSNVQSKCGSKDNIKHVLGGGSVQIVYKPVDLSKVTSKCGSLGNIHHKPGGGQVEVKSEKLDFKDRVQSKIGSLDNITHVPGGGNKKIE
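Heparin-induced fibrillization of the P301L-mutant K18 repeat-domain fragment of human tau was followed by ThT binding in quantitative high-throughput format.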
Tau fluor cs: Counterscreen qHTS for Inhibitors of Tau Fibril Formation, Fluorescence Polarization; 280,000 compounds, 0.93% hits; AID 1463, 2008; tau K18 P301L Alexa594 fluorescence, heparin fibrillization; Potency, µM (doses to about 57.7 µM); note: nearly all actives have a fitted effect of over 55% in size
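Human tau K18 P301L (15 uM unlabeled, 0.24 uM Alexa 594-labeled) in 100 mM sodium acetate pH 7 with 20 uM heparin, 6 hr at 37 C. ThT 30 uM added, 1 hr ambient; Alexa 594 FP and total fluorescence read at 555/632 nm.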
Tau FP inhib: qHTS for Inhibitors of Tau Fibril Formation, Fluorescence Polarization. Microtubule-associated protein tau (Homo sapiens), P10636. K18 P301L tau heparin fibrillization, Alexa594 FP, 6 h. Potency, µM (doses to about 57.7 µM), most hits filed as inhibitors. 280,000 compounds, 0.39% hits. AID 1468, 2008; note: nearly all actives have a fitted effect of over 55% in size
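Compound effects on tau fibrillization are measured by Alexa 594 fluorescence polarization (ex 555, em 632 nm). K18 P301L tau is used at 15 uM with 0.24 uM labeled tracer, and 20 uM heparin induces aggregation over 6 hr at 37 C.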
A number is an active result; [ ] = dose if it differs, or a comment. Most compounds without a hit are left out; they make up all but 4.6% or so of the library. Unless noted, calls come from the whole dose curve; as a rule, active = well fitted curve in the direction sought with a large enough effect; inconclusive = small, poorly fitted or top-dose-only effect, or another doubt; inactive = no such curve, though single readings can be large; an effect the other way counts as inactive or inconclusive.

For CC1(C)CC(=O)C=C(NC2=CC3OC(c4ccccc4)OCC3OC2=O)C1 (stereo not given) the results were PNC inhibitor inactive, TRb-SRC2 inh inactive, TexasRed fluor inactive, Tau fibril ThT 18µM, Tau fluor cs inactive and Tau FP inhib inconclusive.
For O=c1cc(-c2ccccc2)[nH]c2[nH]n(-c3ccccc3)c(=O)c12 the results were PNC inhibitor inactive, TRb-SRC2 inh inactive, TexasRed fluor inactive, Tau fibril ThT 20µM, Tau fluor cs inactive and Tau FP inhib inconclusive.
COc1ccc(Br)cc1CNC(=O)Cn1c(=O)c2cccn2c2ccc(F)cc21 was read as TRb-SRC2 inh inactive, TexasRed fluor inactive, Tau fibril ThT inactive, Tau fluor cs inactive and Tau FP inhib inactive.
For Nc1ccc(N2CCCCC2)c2nonc12 the results were TRb-SRC2 inh inconclusive, TexasRed fluor inactive, Tau fibril ThT 8.9µM, Tau fluor cs inconclusive and Tau FP inhib inconclusive.
For Cc1ccc2nc(SCC(=O)Nc3ccc4c(c3)CCC4)[nH]c2c1 the results were PNC inhibitor inactive, TRb-SRC2 inh inactive, TexasRed fluor inactive, Tau fibril ThT inconclusive, Tau fluor cs inactive and Tau FP inhib inactive.
Screening Cc1c(/C=N/NC(=O)c2ccccc2O)c2ccccn2c1C(=O)c1ccc(F)cc1 returned PNC inhibitor inactive, TRb-SRC2 inh inactive, TexasRed fluor inactive, Tau fibril ThT inactive, Tau fluor cs inactive and Tau FP inhib inactive.
Cc1ccccc1CC(=O)c1ccc(O)c(C)c1O was read as TRb-SRC2 inh inactive, TexasRed fluor inactive, Tau fibril ThT inactive, Tau fluor cs inconclusive and Tau FP inhib inconclusive.
FC(F)(F)c1cnc(/C=C/Nc2ccccc2Cl)c(Cl)c1 was read as PNC inhibitor inactive, TRb-SRC2 inh inactive, TexasRed fluor inactive, Tau fibril ThT inactive, Tau fluor cs inactive and Tau FP inhib inactive.
`Cc1oc(-c2ccccc2)cc1C(=O)Nc1ccc(N(C)C)cc1` gave PNC inhibitor inactive, TRb-SRC2 inh inactive, TexasRed fluor inactive, Tau fibril ThT 13µM, Tau fluor cs 14µM[quencher] and Tau FP inhib inactive.
Screening COc1ccc(-c2ccc(S(=O)(=O)N3CCCC3)cc2)cc1 returned TRb-SRC2 inh inactive, TexasRed fluor inactive, Tau fibril ThT inactive, Tau fluor cs inactive and Tau FP inhib inactive.
Screening Nc1nc(Nc2ccccc2)nc(NCc2ccco2)c1[N+](=O)[O-] returned PNC inhibitor inconclusive, TRb-SRC2 inh inactive, TexasRed fluor inactive, Tau fibril ThT inconclusive, Tau fluor cs 12.6µM[quencher] and Tau FP inhib inconclusive.
Oc1ccccc1NCC(O)Cn1ccc2ccccc21 (stereo not given) was read as PNC inhibitor inactive, TRb-SRC2 inh inactive, TexasRed fluor inactive, Tau fibril ThT 14µM, Tau fluor cs 20µM[quencher] and Tau FP inhib inactive.
Screening CCN(CC(=O)Nc1ccc2c(c1)OCCO2)Cc1cc(=O)n2ccsc2n1 returned TRb-SRC2 inh inactive, TexasRed fluor inactive, Tau fibril ThT inactive, Tau fluor cs inactive and Tau FP inhib inactive.
Screening Cc1ccccc1CN1CCNC(=O)C1CC(=O)O (stereo not given) returned PNC inhibitor -84, TRb-SRC2 inh inactive, TexasRed fluor inactive, Tau fibril ThT inactive, Tau fluor cs inactive and Tau FP inhib inactive.
Screening CCS(=O)(=O)c1ccc2oc(Nc3ccc(C(C)C)cc3)nc2c1 returned PNC inhibitor inactive, TRb-SRC2 inh inactive, TexasRed fluor inactive, Tau fibril ThT 40µM, Tau fluor cs inconclusive and Tau FP inhib inconclusive.
Screening Nc1c(S(=O)(=O)O)cc(Nc2ccc(Cl)cc2)c2c1C(=O)c1ccccc1C2=O returned TRb-SRC2 inh inactive and TexasRed fluor inconclusive.
For C(=N\Nc1nc(-c2ccccc2)cs1)/c1cccnc1 the results were PNC inhibitor inactive, TRb-SRC2 inh inactive, TexasRed fluor inactive, Tau fibril ThT 16µM, Tau fluor cs 16µM[quencher] and Tau FP inhib inactive.
`CCOC(=O)C(C)n1cnc2c1c(=O)[nH]c(=O)n2C` (stereo not given) gave PNC inhibitor -100.0, TRb-SRC2 inh inactive, TexasRed fluor inactive, Tau fibril ThT inactive, Tau fluor cs inactive and Tau FP inhib inactive.
`CCOc1ccccc1NC(=O)CCSc1nc2n[nH]c(C)c2c(=N)n1-c1ccccc1Cl` gave PNC inhibitor inactive, TRb-SRC2 inh inactive, TexasRed fluor inactive, Tau fibril ThT inactive, Tau fluor cs inactive and Tau FP inhib inactive.
CC(C)=NNc1nc(-c2ccccc2)cs1 was read as PNC inhibitor inactive, TRb-SRC2 inh inactive, TexasRed fluor inactive, Tau fibril ThT inactive, Tau fluor cs inactive and Tau FP inhib inactive.
`O=C(Nc1ccc(C(F)(F)F)cc1)c1cc(S(=O)(=O)NCC2COc3ccccc3O2)ccc1F` (stereo not given) gave PNC inhibitor inconclusive, TRb-SRC2 inh inactive, TexasRed fluor inactive, Tau fibril ThT inactive, Tau fluor cs inconclusive and Tau FP inhib 13µM.
COc1ccc(CCn2c(Br)nc3c2c(=O)[nH]c(=O)n3C)cc1 was read as PNC inhibitor -82.3, TRb-SRC2 inh inactive, TexasRed fluor inactive, Tau fibril ThT inactive, Tau fluor cs inactive and Tau FP inhib inactive.
For Cc1cc(C(=O)CSc2cccc[n+]2[O-])c(C)n1-c1ccc(OC(F)F)cc1 the results were TRb-SRC2 inh inactive, TexasRed fluor inactive, Tau fibril ThT inactive, Tau fluor cs inactive and Tau FP inhib inactive.
CCOc1ccc(-c2nc(SCC(=O)NC3CCCC3)c(-c3ccccc3)[nH]2)cc1OC was read as TRb-SRC2 inh inactive, TexasRed fluor inactive, Tau fibril ThT inconclusive, Tau fluor cs 13µM[quencher] and Tau FP inhib inconclusive.
For COc1cccc(/C=C2\N=C(SC)SC2=O)c1OC the results were PNC inhibitor -91, TRb-SRC2 inh inactive, TexasRed fluor inactive, Tau fibril ThT inconclusive, Tau fluor cs inactive and Tau FP inhib inconclusive.
